Screens deposited in PubChem by National Center for Advancing Translational Sciences (NCATS).
An excerpt weighted towards active compounds, which were near 8.7% of everything screened.
Pf growth 96h: Primary qHTS for delayed death inhibitors of the malarial parasite plastid, 96 hour incubation; P. falciparum luciferase reporter growth, 96 h; Potency, µM (top dose mostly 28.7 µM), without a hit: at the highest dose activity change, negative = inhibition, most hits filed as inhibitors; 320,000 compounds, 6.9% hits; AID 504834, 2011
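Cell-based qHTS: luciferase-tagged P. falciparum in erythrocytes (2% hematocrit, 0.05% parasitemia final) incubated with compounds for 96 hours, 37 C, 5% CO2; luciferase detection reagent then added and luminescence measured.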
Vaccinia mCherry: qHTS for Stage-Specific Inhibitors of Vaccinia Orthopoxvirus: mCherry Reporter Primary qHTS; AID 720579, 2013; Vaccinia virus mCherry reporter infection, fluorescence; 310,000 compounds, 0.63% hits; Potency, µM (highest dose often 36.5 µM), for the others: at the top dose activity change, negative = inhibition, actives largely listed as inhibitors; calls by dose curve; tested in A549 cells; further: nearly all actives have a fitted effect of over 35% in size
AMA1 RON2 block: qHTS for Inhibitors of AMA1-RON; Towards Development of Antimalarial Drug Lead: Primary Screen; Plasmodium falciparum AMA1 (3D7) - RON2 peptide interaction; AlphaScreen AMA1-biotinylated RON2 peptide binding; Potency, µM (series often up to 58.2 µM), inactives show at the highest dose activity change, negative = inhibition, actives largely listed as inhibitors; 360,000 compounds, 0.2% hits;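 further: 0% = vehicle wells and -100% = peptide control; nearly all actives have a fitted effect of over 45% in size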
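AMA1 (3D7) with his tag at 25 nM final met compounds first, then biotinylated RON2 peptide at 25 nM; detection used donor plus acceptor beads, 10 µg/mL apiece, read by AlphaScreen after 30 min at room temperature.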
Pf growth 48h: Primary qHTS for delayed death inhibitors of the malarial parasite plastid, 48 hour incubation; P. falciparum luciferase growth in erythrocytes, 48 h; 310,000 compounds, 5.9% hits; Potency, µM (highest dose often 28.7 µM), for the others: at the top dose activity change, negative = inhibition, actives largely listed as inhibitors; AID 504832, 2011
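In quantitative HTS format, infected erythrocytes bearing luciferase-reporter parasites were treated for a single generation at 37 C. Luminescence after adding detection reagent served as the growth measure.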
VACV Venus inh: qHTS for Stage-Specific Inhibitors of Vaccinia Orthopoxvirus: Venus Reporter Primary qHTS; Vaccinia virus Venus reporter expression, fluorescence; Potency, µM (highest dose often 36.5 µM), for the others: at the top dose activity change, negative = inhibition, hits mostly inhibitors; AID 720580, 2013; 330,000 compounds, 0.46% hits; calls by dose curve; tested in A549 cells; further: nearly all actives have a fitted effect of over 30% in size
Numbers without * were called inactive; ! = not confirmed by another sample; [ ] = another dose, or the depositor's remark. Unless noted, the call rests on the fitted dose curve; in most records, active means well fitted curve in the direction sought with a large enough effect; inconclusive means small, poorly fitted or top-dose-only effect, or another doubt; inactive means no such curve, though single readings can be large; an effect the other way counts as inactive or inconclusive. Unless noted, on the % scale 0 is the no-effect control and ±100 the full control effect; potency means the concentration at half of the fitted maximal effect.

How did COc1cc(S(=O)(=O)n2ccnc2C(C)C)ccc1Br do in these assays?
Vaccinia mCherry: -3.0%; VACV Venus inh: -4.8%

Results for COc1ccccc1N(C)S(=O)(=O)c1ccc(C(=O)Nc2nccs2)cc1 ?
Pf growth 96h: inconclusive; AMA1 RON2 block: 95.7%; Pf growth 48h: 14.7µM*

What do the screens show for `CC(C)CCn1c(=O)[nH]c2ccccc21`?
Pf growth 96h: 14.7%; Vaccinia mCherry: 9.2%; AMA1 RON2 block: 2.8%; Pf growth 48h: 0.7%; VACV Venus inh: -0.9%

How did O=C(CN1C(=O)COc2ccc(S(=O)(=O)N3CCOCC3)cc21)Nc1ccc(F)c(Cl)c1 do in these assays?
Vaccinia mCherry: -2.0%; VACV Venus inh: -4.1%

Results for CCC1=NN(C(=O)c2ccc(C)cc2)C(O)(c2ccc(Br)cc2)C1 (stereo not drawn) ?
Pf growth 96h: 13.1µM*; Vaccinia mCherry: -13.9%; AMA1 RON2 block: 23.6%; Pf growth 48h: 10.6%; VACV Venus inh: -8.4%

How did CCCC(=O)Nc1cc(C)c(O)c(-c2nc3ncccc3o2)c1 do in these assays?
Vaccinia mCherry: -12.3%; VACV Venus inh: -4.4%

Results for OC(CCN1CCCCC1)(c1ccccc1)C1CCCCC1 (stereo not drawn) ?
Vaccinia mCherry: -13.8%; AMA1 RON2 block: 4.9%; VACV Venus inh: -23.0%

Results for CCC1(C)N([O-])C(C)=C(c2ccccc2)[N+]1=O (stereo not drawn) ?
Pf growth 96h: 0.0928µM*; AMA1 RON2 block: 9.0%; VACV Venus inh: -6.2%

Results for CCCCN1C(=O)C(O)=C(C(C)=O)C1c1ccc(OC)cc1OC (stereo not drawn) ?
Pf growth 96h: 92.0%; AMA1 RON2 block: -5.6%; Pf growth 48h: 50.8%; VACV Venus inh: -20.3%

How did Cc1ccc(OCCSc2nc3ccccc3n2CCC(=O)O)cc1C do in these assays?
Vaccinia mCherry: -7.0%; VACV Venus inh: -3.2%

How did Cc1cccc(C2c3[nH]c4ccccc4c3CCN2C(=O)c2cc(CC(C)C)nc(C)n2)n1 (stereo not drawn) do in these assays?
Pf growth 96h: inconclusive; Vaccinia mCherry: -13.1%; AMA1 RON2 block: -4.6%; Pf growth 48h: 11.7µM*; VACV Venus inh: -3.4%

What do the screens show for `CCCC(=O)NC(c1ccco1)c1cc([N+](=O)[O-])c2cccnc2c1O` (stereo not drawn)?
Pf growth 96h: 14.7%; Vaccinia mCherry: -10.6%; AMA1 RON2 block: -25.0%; Pf growth 48h: inconclusive; VACV Venus inh: -4.7%

What do the screens show for `CCOc1ccc2ncc(S(=O)(=O)c3ccccc3)c(N3CCN(c4ccc(OC)cc4)CC3)c2c1`?
Pf growth 96h: 2.94µM*; Vaccinia mCherry: -5.0%; AMA1 RON2 block: inconclusive; Pf growth 48h: 8.28µM*; VACV Venus inh: -29.4%

What do the screens show for `CCOc1cc(/C=N/NC(N)=O)cc(Br)c1OCc1ccccc1`?
Pf growth 96h: 41.0%; Vaccinia mCherry: inconclusive; AMA1 RON2 block: -16.1%; Pf growth 48h: 2.7%; VACV Venus inh: -9.8%

How did CCCCCCC(=O)Nc1nc(C)c(-c2csc(Nc3ccc(Cl)cc3)n2)s1 do in these assays?
Pf growth 96h: 2.94µM*; Vaccinia mCherry: 5.01µM*; AMA1 RON2 block: 10.1%; Pf growth 48h: 10.4µM*; VACV Venus inh: inconclusive

Results for C=CCNC(=S)NN=C1CCCCCCC1 ?
Pf growth 96h: -92.7%[5.75 µM]; Vaccinia mCherry: -9.2%; AMA1 RON2 block: 39.2%; Pf growth 48h: 8.28µM*; VACV Venus inh: -7.0%

Results for NC(=O)CCC(=O)N1CCCC(C(=O)c2ccc(C(F)(F)F)cc2)C1 (stereo not drawn) ?
Pf growth 96h: 13.1µM*; AMA1 RON2 block: 1.3%; Pf growth 48h: 4.5%

What do the screens show for `COc1ccc(CCC(=O)O)cc1`?
Vaccinia mCherry: inactive; VACV Venus inh: -11.4%

What do the screens show for `COc1ccc(S(=O)(=O)NCCSc2nnnn2-c2ccccc2)cc1OC`?
Vaccinia mCherry: -9.4%; VACV Venus inh: -7.5%

Results for COc1ccc(NC(=O)CCc2nnc3ccc(N4CCN(c5cccc(OC)c5)CC4)nn23)cc1 ?
Pf growth 96h: 0.329µM*; AMA1 RON2 block: -10.4%; Pf growth 48h: 11.7µM*

How did Cc1cccc(C2c3[nH]c4ccccc4c3CCN2C(=O)Cc2nc(-c3ccccc3)n[nH]2)n1 (stereo not drawn) do in these assays?
Pf growth 96h: 16.9%; Vaccinia mCherry: -27.9%; AMA1 RON2 block: -22.7%; Pf growth 48h: 11.7µM*; VACV Venus inh: -18.5%

Results for CCCCCc1nc2ccccc2c(=O)n1-c1ccc(Cl)cc1[N+](=O)[O-] ?
Pf growth 96h: 13.1µM*; AMA1 RON2 block: -8.2%; Pf growth 48h: 4.65µM*

Results for CCc1ccc(NC(=O)c2ccc(OC)c([N+](=O)[O-])c2)cc1 ?
Pf growth 96h: inconclusive; Vaccinia mCherry: -6.8%; AMA1 RON2 block: 9.9%; Pf growth 48h: 24.0%; VACV Venus inh: -16.2%

What do the screens show for `COc1cccc(-c2nnc3n(Cc4ccc(C)cc4)c(=O)c4ccccc4n23)c1O`?
Vaccinia mCherry: -17.5%; VACV Venus inh: -3.7%

What do the screens show for `CCN(CC)C(=O)c1sc(NC(=O)C(C)Sc2nc(-c3ccccc3)cc(C(F)(F)F)n2)c(C(=O)OC)c1C` (stereo not drawn)?
Vaccinia mCherry: -4.8%; VACV Venus inh: -24.0%

How did C[n+]1ccn(CC(=O)c2ccc(Br)cc2)c1 do in these assays?
Pf growth 96h: 9.28µM*; AMA1 RON2 block: -13.7%; Pf growth 48h: 11.7µM*

Results for Cc1ccc(N2C(=N)SCC2=O)cc1Cl ?
Pf growth 96h: inconclusive; Vaccinia mCherry: -14.0%; AMA1 RON2 block: 8.6%; Pf growth 48h: -12.7%; VACV Venus inh: -1.7%

How did COC(=O)c1c(NC(=O)c2ccc(OC(C)C)cc2)sc2c1CC(C)(C)NC2(C)C do in these assays?
Pf growth 96h: -16.0%; Vaccinia mCherry: inconclusive; AMA1 RON2 block: 0.0%; Pf growth 48h: inconclusive; VACV Venus inh: 17.8µM*

How did CCc1ccc(NC(=O)CSc2nc3ccccc3nc2Cc2ccccc2OC)cc1 do in these assays?
Vaccinia mCherry: -19.1%; VACV Venus inh: -15.4%

Results for OC(c1ccccc1)(c1ccccc1)C1CN2CCC1CC2 (stereo not drawn) ?
Pf growth 96h: 12µM*!; Vaccinia mCherry: inactive; AMA1 RON2 block: 16.3%; Pf growth 48h: inconclusive; VACV Venus inh: -13.1%

What do the screens show for `COc1ccc(S(=O)(=O)N2CCCC2)cc1NC(=O)c1ccccc1`?
Pf growth 96h: 11.7µM*; Vaccinia mCherry: inactive; AMA1 RON2 block: -16.5%; Pf growth 48h: 2.8%; VACV Venus inh: 8.3%

What do the screens show for `O=C(CCS(=O)(=O)c1ccccc1)Nc1nc2cc3c(cc2s1)OCCO3`?
Pf growth 96h: 5.22µM*; AMA1 RON2 block: -12.6%; Pf growth 48h: -35.9%

What do the screens show for `COc1cccc(-c2cc(C(=O)Nc3cccnc3)c3ccccc3n2)c1`?
Pf growth 96h: inconclusive; Vaccinia mCherry: -14.2%; AMA1 RON2 block: -15.3%; Pf growth 48h: 3.7µM*; VACV Venus inh: -10.0%

What do the screens show for `CCc1cccc(N2C(=O)N(Cc3c(F)cccc3Cl)c3ccccc3S2(=O)=O)c1`?
Vaccinia mCherry: inactive; VACV Venus inh: 2.4%
